These results are taken from PubChem BioAssay (NCATS).

Structures are written as SMILES. “And” between values parts separate entries of the source, which are not always exact repeats. Equal values may be shown once. Results filed as inconclusive are left out. Where a call stands in place of a potency, no number is given. Unmarked numbers belong to inactive results. The source made the active and inactive calls. Calls follow the shape of the dose curve; as a rule, active = well fitted curve in the direction sought with a large enough effect; inconclusive = small, poorly fitted or top-dose-only effect, or another doubt; inactive = no such curve, though single readings can be large; an effect the other way counts as inactive or inconclusive.

The test system of the first assay is UISO. The experiment in a line: qHTS assay to identify novel small-molecules to repurpose for Merkel cell carcinoma treatment (AID 1296009). Also: nearly all actives have a fitted effect of over 60% in size. The conditions noted are these: MCC and control cell lines, CellTiter-Glo viability, 72 h; series mostly up to 46 µM. The essentials: (§1)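 Cell viability, measured as CellTiter-Glo luminescence, was normalized between DMSO and no-cell wells. The cells had been exposed to 8- or 11-point compound dilutions for 72 hr at 37 degree celsius.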
Background: qHTS replaces the single test concentration by a dilution series.
As for `OC[C@@H](O)[C@@H](O[C@@H]1O[C@H](CO)[C@H](O)[C@H](O)[C@H]1O)[C@H](O)[C@@H](O)CO`, the Potency result was “inactive”.
Still for that read-out and setting: to `CCN(CC)C(=O)N1CCN(C)CC1` belongs “inactive”.
On to `O=C1OC(c2ccc(O)cc2)(c2ccc(O)cc2)c2ccccc21`, for which the Potency result was “inactive”.
For `C[C@H]1[C@H](NC(=O)/C(=N/OC(C)(C)C(=O)O)c2csc(N)n2)C(=O)N1S(=O)(=O)O` (stereo in doubt), the Potency entry was “inactive”.
In the case of `NC(=O)c1cc[n+](CC2=C(C(=O)[O-])N3C(=O)[C@@H](NC(=O)Cc4cccs4)[C@H]3SC2)cc1`, the Potency entry is “inactive”.
For the compound `CC(C)(Oc1ccc(Cl)cc1)C(=O)O`, the Potency result was “inactive”.
Consider `CCOC(=O)n1ccn(C)c1=S`, for which the Potency result is “inactive”.

The next assay has as its system WaGa. The description is as above. As to conditions: MCC and control cell lines, CellTiter-Glo viability, 72 h; series mostly up to 46 µM. Put shortly: as §1
Background: ATP-based viability assays read luminescence as a measure of living cells.
With `OC[C@@H](O)[C@@H](O[C@@H]1O[C@H](CO)[C@H](O)[C@H](O)[C@H]1O)[C@H](O)[C@@H](O)CO`, the Potency entry is “inactive”.
Take `CCN(CC)C(=O)N1CCN(C)CC1`: the Potency result was “inactive”.
On to `O=C1OC(c2ccc(O)cc2)(c2ccc(O)cc2)c2ccccc21`, for which the Potency entry is “inactive”.
Take `C[C@H]1[C@H](NC(=O)/C(=N/OC(C)(C)C(=O)O)c2csc(N)n2)C(=O)N1S(=O)(=O)O` (stereo in doubt): the Potency result was “inactive”.
With `NC(=O)c1cc[n+](CC2=C(C(=O)[O-])N3C(=O)[C@@H](NC(=O)Cc4cccs4)[C@H]3SC2)cc1`, the Potency result is “inactive”.
As for `CC(C)(Oc1ccc(Cl)cc1)C(=O)O`, the Potency result was “inactive”.
Still for that read-out and setting: to `CCOC(=O)n1ccn(C)c1=S` belongs “inactive”.

A further assay concerns C33A. As to the kind of experiment: Primary qHTS to identify gynecologic anti-cancer compounds using libraries of approved drugs and bioactive compounds (AID 1345084). Also: nearly all actives have a fitted effect of over 55% in size. Also: potency is read from the fitted curve at half-maximal effect. The conditions noted are these: Gynecologic cancer cell panel viability, ATPlite luminescence, 48 h; series mostly up to 57.5 µM. The essentials:
(§2)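 Luminescence from the ATPlite ATP-monitoring reagent indicates viable cell number; lower signal means cytotoxicity. Cells received compound 16 h after seeding and were exposed for 48 h across five concentrations.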
`CCCCc1nc(Cl)c(CO)n1Cc1ccc(-c2ccccc2-c2nn[nH]n2)cc1`: the Potency result is “inactive”.
The same measure, in the same setting: to `CCN1CCN(c2cc3c(cc2F)c(=O)c(C(=O)O)cn3C2CC2)CC1` belongs “inactive”.
In the case of `OC[C@@H](O)[C@@H](O[C@@H]1O[C@H](CO)[C@H](O)[C@H](O)[C@H]1O)[C@H](O)[C@@H](O)CO`, the Potency entry was “inactive”.
Consider `CC(=O)OCC(=O)[C@@]1(O)CC[C@H]2[C@@H]3CCC4=CC(=O)C=C[C@]4(C)[C@H]3[C@@H](O)C[C@@]21C`, for which the Potency result was “inactive”.
On the same count and under the same terms, to `C#C[C@]1(OC(C)=O)CC[C@H]2[C@@H]3CCC4=C[C@@H](OC(C)=O)CC[C@@H]4[C@H]3CC[C@@]21C` belongs “inactive”.
Take `C/C=C/c1ccc(OC)cc1`: the Potency result was “inactive”.
`Nc1ccn([C@@H]2O[C@H](CO)[C@@H](O)C2(F)F)c(=O)n1`: the Potency result is “inactive”.
On to `CC(=O)OCC(=O)[C@@]12OC(C)(C)O[C@@H]1C[C@H]1[C@@H]3C[C@H](F)C4=CC(=O)C=C[C@]4(C)[C@@]3(F)[C@@H](O)C[C@@]12C`, for which the Potency entry was “inactive”.
With `CCCCCCCCCCCCCCCCOP(=O)([O-])OCC[N+](C)(C)C`, the Potency entry was “inactive”.
Turning to `CCN(CC)CCNC(=O)COc1ccc(Cl)cc1`, the Potency result was “inactive”.
As for `CCN(CC)C(=O)N1CCN(C)CC1`, the Potency entry was “inactive”.
Regarding `CC(C)NC[C@@H](O)COc1cccc2ccccc12`, the Potency result is “inactive”.
Turning to `Nc1ccc(/C=C/c2ccc(N)cc2S(=O)(=O)O)c(S(=O)(=O)O)c1`, the activity change, negative = cytotoxicity was -2.85% [at 0.462 µM].
Take `CC(O)C(=O)O` (stereo not drawn): the Potency result is “inactive”.
As to `CC(CCc1ccccc1)NCC(O)c1ccc(O)c(C(N)=O)c1` (stereo not drawn), the Potency result was “inactive”.
With `c1ccc(-c2ccc(C(c3ccccc3)n3ccnc3)cc2)cc1` (stereo not drawn), the Potency result is “inactive”.
For `O=C1OC(c2ccc(O)cc2)(c2ccc(O)cc2)c2ccccc21`, the Potency entry was “inactive”.
As to `C[C@H]1[C@H](NC(=O)/C(=N/OC(C)(C)C(=O)O)c2csc(N)n2)C(=O)N1S(=O)(=O)O` (stereo in doubt), the Potency result was “inactive”.
The same measure, in the same setting: next, `Cc1c(C(N)=O)cc([N+](=O)[O-])cc1[N+](=O)[O-]`: “inactive”; `CN1C(CCl)Nc2cc(Cl)c(S(N)(=O)=O)cc2S1(=O)=O` (stereo not drawn): “inactive”.
The same measure, in the same setting: to `O=C(OCCOCCO)c1ccccc1Nc1cccc(C(F)(F)F)c1` belongs “inactive”; to `Oc1c(Cl)cc(Cl)cc1Sc1cc(Cl)cc(Cl)c1O`, “inactive”; to `CC(Cc1ccccc1)(NC(=O)CN)c1ccccc1` (stereo not drawn), “inactive”.
Still for that read-out and setting: next, `COc1cc(C(=S)N2CCOCC2)cc(OC)c1OC`: “inactive”; `CCN1CCCC1=O`: “inactive”; `NC(=O)c1cc[n+](CC2=C(C(=O)[O-])N3C(=O)[C@@H](NC(=O)Cc4cccs4)[C@H]3SC2)cc1`: “inactive”.
Regarding `CC(C)(Oc1ccc(Cl)cc1)C(=O)O`, the Potency entry was “inactive”.
In the case of `CCOC(=O)n1ccn(C)c1=S`, the Potency result was “inactive”.
Take `C[C@]12CC[C@@H]3c4ccc(O)cc4CC[C@H]3[C@@H]1C[C@@H](O)[C@@H]2O`: the Potency result was “inactive”.
Consider `COc1cccc(OC)c1C(=O)N[C@@H]1C(=O)N2[C@@H]1SC(C)(C)[C@@H]2C(=O)O`, for which the Potency entry is “inactive”.
As for `O=C(O)CCCCC(=O)O`, the Potency entry is “inactive”.

Another assay concerns CAOV3. The assay is described as above. The conditions noted are these: Gynecologic cancer cell panel viability, ATPlite luminescence, 48 h; series mostly up to 57.5 µM. Put shortly:
as §2
On to `CCCCc1nc(Cl)c(CO)n1Cc1ccc(-c2ccccc2-c2nn[nH]n2)cc1`, for which the Potency result is “inactive”.
On to `CCN1CCN(c2cc3c(cc2F)c(=O)c(C(=O)O)cn3C2CC2)CC1`, for which the Potency entry is “inactive”.
As to `CC(=O)OCC(=O)[C@@]1(O)CC[C@H]2[C@@H]3CCC4=CC(=O)C=C[C@]4(C)[C@H]3[C@@H](O)C[C@@]21C`, the Potency result was “inactive”.
Regarding `C#C[C@]1(OC(C)=O)CC[C@H]2[C@@H]3CCC4=C[C@@H](OC(C)=O)CC[C@@H]4[C@H]3CC[C@@]21C`, the Potency entry is “inactive”.
Consider `C/C=C/c1ccc(OC)cc1`, for which the Potency result was “inactive”.
For `Nc1ccn([C@@H]2O[C@H](CO)[C@@H](O)C2(F)F)c(=O)n1`, the Potency is 631 nM (active) and 1.12 µM (active).
The same measure, in the same setting: to `CCN(CC)CCNC(=O)COc1ccc(Cl)cc1` belongs “inactive”.
For the compound `CCN(CC)C(=O)N1CCN(C)CC1`, the Potency result was “inactive”.
In the case of `CC(C)NC[C@@H](O)COc1cccc2ccccc12`, the Potency entry is “inactive”.
Regarding `Nc1ccc(/C=C/c2ccc(N)cc2S(=O)(=O)O)c(S(=O)(=O)O)c1`, the activity change, negative = cytotoxicity is -5.63% [at 0.462 µM].
With `CC(O)C(=O)O` (stereo not drawn), the Potency result is “inactive”.
Still for that read-out and setting: to `CC(CCc1ccccc1)NCC(O)c1ccc(O)c(C(N)=O)c1` (stereo not drawn) belongs “inactive”; to `c1ccc(-c2ccc(C(c3ccccc3)n3ccnc3)cc2)cc1` (stereo not drawn), “inactive”; to `O=C1OC(c2ccc(O)cc2)(c2ccc(O)cc2)c2ccccc21`, “inactive”.
As to `C[C@H]1[C@H](NC(=O)/C(=N/OC(C)(C)C(=O)O)c2csc(N)n2)C(=O)N1S(=O)(=O)O` (stereo in doubt), the Potency result was “inactive”.
As to `Cc1c(C(N)=O)cc([N+](=O)[O-])cc1[N+](=O)[O-]`, the Potency result is “inactive”.
The same measure, in the same setting: to `CN1C(CCl)Nc2cc(Cl)c(S(N)(=O)=O)cc2S1(=O)=O` (stereo not drawn) belongs “inactive”; to `O=C(OCCOCCO)c1ccccc1Nc1cccc(C(F)(F)F)c1`, “inactive”; to `Oc1c(Cl)cc(Cl)cc1Sc1cc(Cl)cc(Cl)c1O`, “inactive”.
For `CC(Cc1ccccc1)(NC(=O)CN)c1ccccc1` (stereo not drawn), the Potency entry is “inactive”.
Consider `COc1cc(C(=S)N2CCOCC2)cc(OC)c1OC`, for which the Potency result is “inactive”.
Take `CCN1CCCC1=O`: the Potency entry is “inactive”.
Turning to `NC(=O)c1cc[n+](CC2=C(C(=O)[O-])N3C(=O)[C@@H](NC(=O)Cc4cccs4)[C@H]3SC2)cc1`, the Potency result is “inactive”.
In the case of `CC(C)(Oc1ccc(Cl)cc1)C(=O)O`, the Potency result was “inactive”.
Still for that read-out and setting: to `CCOC(=O)n1ccn(C)c1=S` belongs “inactive”; to `C[C@]12CC[C@@H]3c4ccc(O)cc4CC[C@H]3[C@@H]1C[C@@H](O)[C@@H]2O`, “inactive”; to `COc1cccc(OC)c1C(=O)N[C@@H]1C(=O)N2[C@@H]1SC(C)(C)[C@@H]2C(=O)O`, “inactive”.
Consider `O=C(O)CCCCC(=O)O`, for which the Potency entry is “inactive”.
